Source: PubChem BioAssay (Tox21)
Records with an inconclusive call do not appear. Calls of active or inactive are those of the source. Unless noted, the call rests on the fitted dose curve.

Legend:
[1] = Nuclear factor erythroid 2-related factor 2/antioxidant responsive element (Nrf2/ARE) small molecule agonists: qHTS cell viability counter screen in human keratinocytes (AID 1919968; active means well fitted curve in the direction sought with a large enough effect in the repeat runs; an effect the other way counts as inactive or inconclusive; further: nearly all actives have a fitted effect of over 55% in size)
Summary of the method: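 Viability counter-screen: KeratinoSens reporter cells, DMSO-delivered compounds, 23 h at 37 C, CellTiter-Fluor fluorescence.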

[2] = Nuclear factor erythroid 2-related factor 2/antioxidant responsive element (Nrf2/ARE) small molecule agonists: luciferase reporter gene qHTS assay in human keratinocytes (AID 1919969); further: nearly all actives have a fitted effect of over 35% in size
[3] = biological target: Gonadotropin-releasing hormone receptor (Homo sapiens) (UniProt P30968); test: Human gonadotropin-releasing hormone receptor (GnRHR) small molecule agonists, calcium flux assay in GnRHR-HEK293 cells (AID 1920063); further: nearly all actives have a fitted effect of over 35% in size
Gonadotropin-releasing hormone receptor (Homo sapiens), sequence (P30968 whole entry, looked up): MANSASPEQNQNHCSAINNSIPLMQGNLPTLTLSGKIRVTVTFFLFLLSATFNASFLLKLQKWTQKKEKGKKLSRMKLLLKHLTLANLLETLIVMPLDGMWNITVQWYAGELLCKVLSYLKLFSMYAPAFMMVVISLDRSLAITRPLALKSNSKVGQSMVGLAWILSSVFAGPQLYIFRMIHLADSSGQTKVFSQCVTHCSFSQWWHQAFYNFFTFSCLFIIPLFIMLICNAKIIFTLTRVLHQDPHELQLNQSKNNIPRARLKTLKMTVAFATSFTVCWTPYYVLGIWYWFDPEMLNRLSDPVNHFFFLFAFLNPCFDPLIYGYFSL
Summary of the method: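 Tox21-format agonist screen using human GnRHR-expressing HEK293 cells and a fluorescent calcium dye; kinetic 3-min fluorescence reading after compound addition, 15-point concentration series run in triplicate.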

[4] = biological target: KiSS-1 receptor (Homo sapiens) (UniProt Q969F8); test: Human kisspeptin (KISS1R) small molecule agonists, calcium flux assay in KISS1R-HEK293 cells (AID 1920064; active means well fitted curve in the direction sought with a large enough effect in the repeat runs; an effect the other way counts as inactive or inconclusive)
KiSS-1 receptor (Homo sapiens), sequence (Q969F8 whole entry, looked up): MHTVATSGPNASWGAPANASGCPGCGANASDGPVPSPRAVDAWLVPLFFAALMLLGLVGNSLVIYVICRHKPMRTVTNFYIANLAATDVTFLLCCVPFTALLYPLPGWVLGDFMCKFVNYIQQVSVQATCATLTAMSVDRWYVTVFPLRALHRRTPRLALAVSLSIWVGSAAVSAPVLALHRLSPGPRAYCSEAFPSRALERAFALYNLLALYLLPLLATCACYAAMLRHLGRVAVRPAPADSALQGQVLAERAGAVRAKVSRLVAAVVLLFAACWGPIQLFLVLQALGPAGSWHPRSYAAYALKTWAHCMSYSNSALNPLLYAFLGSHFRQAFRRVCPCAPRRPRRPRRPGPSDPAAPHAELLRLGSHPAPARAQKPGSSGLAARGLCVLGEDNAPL
Summary of the method: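 Intracellular calcium mobilization in KISS1R-HEK293 cells was recorded by fluorescence (Ex/Em 480/540) for 3 min following compound addition to cells pre-loaded 1 h with calcium dye.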

[5] = G protein-coupled receptor (GPCR) small molecule agonists, calcium flux assay: HEK293 wild type cell line counter screen (AID 1920065)
Summary of the method: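 In this agonist-mode screen, ATP is the positive control and DMSO the vehicle. Cells grow 18 h before a 1 h dye incubation at 37 C; signal is taken at Ex/Em 480/540 over 3 min.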

[6] = p53 small molecule agonists, cell-based qHTS assay with human liver microsomes: qHTS cell viability counter screen (AID 1963579); further: nearly all actives have a fitted effect of over 45% in size
Summary of the method: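 Cytotoxicity counter screen: p53RE-bla, 4,000 cells/well; 5 h settle, 37 C/5% CO2; cpd + HLM 0.5 mg/mL + NADPH 0.5 mg/mL (final); 16 h, 37 C; CellTiter-Glo, 30 min RT, luminescence.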

[7] = p53 small molecule agonists, cell-based qHTS assay with rat liver microsomes: qHTS cell viability counter screen (AID 1963580); further: nearly all actives have a fitted effect of over 45% in size
Summary of the method: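 HCT-116 p53RE-bla, 4,000 cells/well, 5 h pre-incubation; cpd + rat liver microsomes 0.5 mg/mL + NADPH 0.5 mg/mL (final); 16 h, 37 C; CellTiter-Glo, 30 min RT; luminescence.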

[8] = biological target: 5-hydroxytryptamine receptor 2A (Homo sapiens) (UniProt P28223); test: 5-hydroxytryptamine receptor 2A (HTR2A) small molecule antagonists, cell-based qHTS assay (AID 1963586); further: nearly all actives have a fitted effect of over 45% in size
5-hydroxytryptamine receptor 2A (Homo sapiens), sequence (P28223 whole entry, looked up): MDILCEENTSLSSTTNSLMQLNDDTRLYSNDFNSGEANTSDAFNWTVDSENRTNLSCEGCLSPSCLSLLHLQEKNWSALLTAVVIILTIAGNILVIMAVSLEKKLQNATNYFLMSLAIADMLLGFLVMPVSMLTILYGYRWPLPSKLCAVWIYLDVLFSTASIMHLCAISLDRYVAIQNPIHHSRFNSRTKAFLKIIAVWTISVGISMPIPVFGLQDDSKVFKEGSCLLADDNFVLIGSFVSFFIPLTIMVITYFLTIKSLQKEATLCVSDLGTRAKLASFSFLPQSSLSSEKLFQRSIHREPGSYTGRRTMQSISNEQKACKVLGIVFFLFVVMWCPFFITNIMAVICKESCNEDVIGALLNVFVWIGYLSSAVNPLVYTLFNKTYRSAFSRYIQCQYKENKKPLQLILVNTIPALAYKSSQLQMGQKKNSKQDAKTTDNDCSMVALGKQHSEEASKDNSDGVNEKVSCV
Summary of the method: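 Antagonist-mode intracellular calcium assay: DOI (4 nM) added after 5 min compound pre-incubation at room temperature to dye-loaded HTR2A-CHO cells. Fluorescence followed for 3 min, sampled every second.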

[9] = biological target: 5-hydroxytryptamine receptor 2A (Homo sapiens) (UniProt P28223); test: 5-hydroxytryptamine receptor 2A (HTR2A) small molecule agonists, cell-based qHTS assay (AID 1963587); further: nearly all actives have a fitted effect of over 30% in size
Summary of the method: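 Kinetic calcium-flux fluorescence (2 min, 1 sec intervals) after compound addition in agonist mode. HTR2A-CHO cells were cultured 18 h, then dye-loaded 1 h at 37 C.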

[10] = biological target: Muscarinic acetylcholine receptor M1 (Homo sapiens) (UniProt P11229); test: Cholinergic receptor muscarinic 1 (CHRM1) small molecule antagonists, cell-based qHTS assay (AID 1963588); further: nearly all actives have a fitted effect of over 40% in size
Muscarinic acetylcholine receptor M1 (Homo sapiens), sequence (P11229 whole entry, looked up): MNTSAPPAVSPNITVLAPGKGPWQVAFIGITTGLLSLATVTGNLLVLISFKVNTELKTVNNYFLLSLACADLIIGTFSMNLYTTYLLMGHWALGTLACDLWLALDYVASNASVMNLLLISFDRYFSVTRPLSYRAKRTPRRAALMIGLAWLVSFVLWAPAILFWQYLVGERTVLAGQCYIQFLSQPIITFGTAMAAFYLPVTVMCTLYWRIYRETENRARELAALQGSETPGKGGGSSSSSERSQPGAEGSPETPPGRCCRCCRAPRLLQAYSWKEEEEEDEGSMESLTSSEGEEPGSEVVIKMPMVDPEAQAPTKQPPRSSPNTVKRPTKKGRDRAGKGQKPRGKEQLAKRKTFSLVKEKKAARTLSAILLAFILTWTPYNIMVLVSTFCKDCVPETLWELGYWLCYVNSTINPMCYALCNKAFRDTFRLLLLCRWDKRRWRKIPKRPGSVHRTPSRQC
Summary of the method: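 CHRM1-CHO calcium-flux assay, antagonist mode. Cells were seeded 18 h, dye-loaded 1 h at 37 C and given compound for 5 min at RT, then acetylcholine was added at 50nM. FDSS fluorescence was read 3 min; 15 concentrations, three runs.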

[11] = biological target: Muscarinic acetylcholine receptor M1 (Homo sapiens) (UniProt P11229); test: Cholinergic receptor muscarinic 1 (CHRM1) small molecule agonists, cell-based qHTS assay (AID 1963589); further: nearly all actives have a fitted effect of over 35% in size
Summary of the method: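 Stable CHRM1-CHO cells (human receptor) were incubated 18 h, dye-loaded for 1 h at 37 C and exposed to test compounds for agonist activity, with calcium-dependent fluorescence followed kinetically.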

[12] = cAMP Responsive Elements (CRE) small molecule agonists, cell-based qHTS assay (AID 1963590)
Summary of the method: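 FRET-based beta-lactamase readout (LiveBLAzer B/G, 2 h RT) quantified CRE activation in HEK 293T CRE-bla cells after 3 h treatment with DMSO-dissolved compounds.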

[13] = cAMP Responsive Elements (CRE) small molecule antagonists, cell-based qHTS assay (AID 1963591; active means well fitted inhibition curve with a large enough effect in the signal ratio in the repeat runs, not every such curve was filed as active; the % refers to the signal ratio)
Summary of the method: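 qHTS in CRE-bla HEK 293T cells: compound in DMSO, then 0.25 uM NKH477 (final), 3 h at 37 °C/5% CO2; beta-lactamase FRET read-out after 2 h substrate incubation.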

[14] = biological target: Beta-2 adrenergic receptor (Homo sapiens) (UniProt P07550); test: Adrenergic beta2 receptor (ADRB2) small molecule antagonists, cell-based qHTS assay (AID 1963592); further: series mostly up to about 92 µM; nearly all actives have a fitted effect of over 50% in size
Beta-2 adrenergic receptor (Homo sapiens), sequence (P07550 whole entry, looked up): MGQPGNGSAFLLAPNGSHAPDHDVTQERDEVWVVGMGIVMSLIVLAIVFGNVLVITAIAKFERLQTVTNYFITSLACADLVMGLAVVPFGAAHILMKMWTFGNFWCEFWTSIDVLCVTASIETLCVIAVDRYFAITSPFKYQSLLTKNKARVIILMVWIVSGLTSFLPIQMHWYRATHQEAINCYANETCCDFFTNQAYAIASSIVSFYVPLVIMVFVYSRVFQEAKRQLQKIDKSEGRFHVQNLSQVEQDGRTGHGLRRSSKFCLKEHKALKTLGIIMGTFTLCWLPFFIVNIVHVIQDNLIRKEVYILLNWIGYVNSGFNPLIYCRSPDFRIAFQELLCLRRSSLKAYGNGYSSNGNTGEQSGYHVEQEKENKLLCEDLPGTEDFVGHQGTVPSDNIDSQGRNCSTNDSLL
Summary of the method: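 Cells (CHO, stable ADRB2 overexpression) incubated 18-20hr at 37C; compounds added from DMSO; agonist mix (1nM isoproterenol, 100uM IBMX, 25uM Ro-20-1724) added; 0.5hr RT; d2-cAMP and anti-cAMP-cryptate added; 1hr RT; 665/615 nm read.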

[15] = biological target: D(2) dopamine receptor (Homo sapiens) (UniProt P14416); test: Dopamine D2 receptor (DRD2) small molecule antagonists, cell-based qHTS assay (AID 1963595; active means well fitted inhibition curve with a large enough effect in the signal ratio in the repeat runs, with a control signal flat; the % refers to the signal ratio)
D(2) dopamine receptor (Homo sapiens), sequence (P14416 whole entry, looked up): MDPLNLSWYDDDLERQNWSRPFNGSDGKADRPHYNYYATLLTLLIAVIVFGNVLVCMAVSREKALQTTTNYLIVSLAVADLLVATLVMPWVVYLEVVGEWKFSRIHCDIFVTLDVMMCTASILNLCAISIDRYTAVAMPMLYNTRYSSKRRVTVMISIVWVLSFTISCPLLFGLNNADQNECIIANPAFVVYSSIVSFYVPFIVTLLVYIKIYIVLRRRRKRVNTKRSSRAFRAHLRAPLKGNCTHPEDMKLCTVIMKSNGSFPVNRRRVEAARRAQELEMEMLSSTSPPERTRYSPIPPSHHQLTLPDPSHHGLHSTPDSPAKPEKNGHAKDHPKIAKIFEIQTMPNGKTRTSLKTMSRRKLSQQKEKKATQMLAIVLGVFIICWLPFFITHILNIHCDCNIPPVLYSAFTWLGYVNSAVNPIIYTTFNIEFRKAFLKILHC
Summary of the method: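 Stable D2 receptor HEK293 line, 24 h after seeding. Compound preincubated 10 min, then quinpirole (12 nM) with forskolin analogue NKH477 (200 nM), 30 min, room temperature. Detection by time-resolved FRET of cAMP.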

[16] = biological target: Beta-2 adrenergic receptor (Homo sapiens) (UniProt P07550); test: Adrenergic beta2 receptor (ADRB2) small molecule agonists, cell-based qHTS assay (AID 1963593);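 further: CHO cells stably overexpressing human ADRB2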
Summary of the method: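 CHO cells stably over-expressing ADRB2 were plated overnight at 37C, then dosed with compounds plus a stimulation mix containing 100uM IBMX and 25uM Ro-20-1724 for 0.5hr at room temperature. cAMP was measured by HTRF competition, 1hr.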

[17] = biological target: D(2) dopamine receptor (Homo sapiens) (UniProt P14416); test: Dopamine D2 receptor (DRD2) small molecule agonists, cell-based qHTS assay (AID 1963594); further: nearly all actives have a fitted effect of over 35% in size
Summary of the method: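 cAMP accumulation in DRD2-HEK293 cells measured by HTRF after 1 h detection; compounds added 10 min before NKH477 (200nM […]) forskolin-analogue stimulation, 30 min at room temperature, with Ro20-1724 present at 0.1 mM final.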
On the % scale 0 is the no-effect control and ±100 the full control effect.

Cc1ccc(C(C)C)cc2c(C)ccc1-2
inactive: Potency [1] | Potency [2] | Potency [3] | Potency [4] | Potency [5] | Potency [6] | Potency [7] | Potency [8] | Potency [9] | Potency [10] | Potency [11] | Potency [12] | Potency [13] | Potency [14] | Potency [15]

COC(=O)CCSCCC(=O)OC
inactive: Potency [1] | Potency [2] | Potency [3] | Potency [4] | Potency [5] | Potency [6] | Potency [7] | Potency [8] | Potency [9] | Potency [10] | Potency [11] | Potency [12] | Potency [13] | Potency [14] | Potency [16] | Potency [15]

CC(C)Cn1cnc2c1c(=O)n(C)c(=O)n2C
inactive: Potency [1] | Potency [2] | Potency [3] | Potency [4] | Potency [5] | Potency [6] | Potency [7] | Potency [8] | Potency [9] | Potency [10] | Potency [11] | Potency [12] | Potency [13] | Potency [14] | Potency [16] | Potency [15]

CC(C)(C)Cl
inactive: Potency [1] | Potency [2] | Potency [3] | Potency [4] | Potency [5] | Potency [6] | Potency [7] | Potency [8] | Potency [9] | Potency [10] | Potency [11] | Potency [12] | Potency [14] | Potency [16] | Potency [17] | Potency [15]

N=C(N)N1CCc2ccccc2C1
inactive: activity change, negative = cytotoxicity [1] 2.9% [at 8.39 µM] | activity, positive = activation [2] -4.04% [at 8.39 µM] | activity change [3] 0.504% [at 5.22 µM, hits give high values] | activation [4] -0.218% [at 6.97 µM] | activation [5] -0.314% [at 5.23 µM] | activity change, negative = cytotoxicity [6] -1.79% [at 5.99 µM] | activity change, negative = cytotoxicity [7] 0.465% [at 5.99 µM] | activation [9] -10.3% [at 7.02 µM] | activity, negative = inhibition [10] -1.92% [at 5.58 µM] | activation [11] 0.312% [at 6.97 µM] | activation [12] 0.166% [at 8.39 µM] | activity change, negative = inhibition [13] -2.28% [at 8.39 µM] | activity change, negative = inhibition [14] -8.55% [at 8.39 µM] | activation [16] 9.27% [at 8.39 µM] | activation [17] 22% [at 8.39 µM] | activity change, negative = inhibition [15] 16.9% [at 8.38 µM]

CCNCCO
inactive: Potency [1] | Potency [2] | Potency [3] | Potency [4] | Potency [5] | Potency [6] | Potency [7] | Potency [9] | Potency [10] | Potency [11] | Potency [12] | Potency [13] | Potency [14] | Potency [16] | Potency [17] | Potency [15]

C=C(C)C(=O)OCCOCCOC(=O)C(=C)C
inactive: Potency [1] | Potency [2] | Potency [3] | Potency [4] | Potency [5] | Potency [6] | Potency [7] | Potency [8] | Potency [9] | Potency [10] | Potency [11] | Potency [14] | Potency [16] | Potency [17] | Potency [15]

CC(=O)c1ccccc1[N+](=O)[O-]
inactive: Potency [1] | Potency [2] | Potency [3] | Potency [4] | Potency [5] | Potency [6] | Potency [7] | Potency [8] | Potency [9] | Potency [10] | Potency [11] | Potency [12] | Potency [13] | Potency [14] | Potency [17] | Potency [15]
